The campaign covered roughly 5,500 compounds. About 2,000 (36%) were called active. About 18% were inconclusive and are not listed. Rule as the data show it: active = normalized growth mostly below about 0.91 (no sharp cut-off); inconclusive = no clear call, values can overlap the other calls; inactive = mostly above about 0.92. The list shows a part of the results.
Assay: chemical genetic growth profiling, strain panel (AID 1159580);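 also: tested at 20 µM; growth read once vehicle control cultures reached saturation at 30 °C; 1 = growth at the plate median or of vehicle wells; lower values mean less growth of the strain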
Conditions: S. cerevisiae deletion strains, growth OD

Measured: normalized growth

CCC(=O)c1ccc2c(c1)N(CCCN(C)C)c1ccccc1S2
inactive: locus YAL040C, strain CLN3, active compounds read low 0.997 | locus YCL061C, strain MRC1 (second series), active compounds read low 1 | locus YDR150W, strain NUM1, active compounds read low 1.01 | locus YDR363W, strain ESC2, active compounds read low 1.02 | locus YER002W, strain NOP16, active compounds read low 1.01 | locus YGR229C, strain SMI1, active compounds read low 0.986 | locus YJR075W, strain HOC1, active compounds read low 0.985 | locus YNL153C, strain GIM3, active compounds read low 1.16 | locus YNL175C, strain NOP13, active compounds read low 1.02 | locus YNL197C, strain WHI3, active compounds read low 1.05 | locus YNL224C, strain SQS1, active compounds read low 1.07 | locus YNL322C, strain KRE1, active compounds read low 0.971 | locus YOR083W, strain WHI5 (second series), active compounds read low 1 | locus YPL055C, strain LGE1, active compounds read low 0.988

Source: PubChem BioAssay AID1159580 (chemical genetic matrix, 2015)
